# Measured values taken from PubChem BioAssay (EPA / NIEHS).
# Results filed as inconclusive are left out. Active and inactive are the calls of the source. How the source made its calls, unless noted: active means hit-call score of the fitted dose curve at least 0.9, where 1 is the maximum; inconclusive means response in the unintended direction; inactive means score below 0.9.
# Tests used:
# [1] = Tanguay_ZF_120hpf_TRUN_legacy: (Legacy) Oregon State University Tanguay Lab 120 Hour Post-fertilization zebrafish Assay for Truncated Body (AID 2283655)
# How it was run: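 Truncated body is recorded as a binary endpoint at 120 hpf by brightfield imaging of wild-type 5D larvae. Exposure runs statically from 6 hpf at 28C with 0.64% DMSO; embryos dying earlier are not scored.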
# [2] = Tanguay_ZF_120hpf_NC_legacy: (Legacy) Oregon State University Tanguay Lab 120 Hour Post-fertilization zebrafish Assay for Notochord and Tail Malformation (AID 2283656)
# How it was run: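 Binary scoring of notochord distortion by brightfield microscopy; embryos dying were not scored. Wild-type Tropical 5D embryos, chorion removed, exposed singly and statically from 6 to 120 hpf, 28C, sealed, 0.64% DMSO.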
# [3] = tested on: Thyroperoxidase (TPO), gene 54314; assay: CCTE_Simmons_AUR_rTPO: CCTE's Amplex UltraRed Assay for Thyroperoxidase (TPO) Inhibition, Simmons Lab (AID 2283662);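 on AC50: potency for loss of signal meaning inhibition of peroxidase activity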
# How it was run: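 Rat thyroid microsomes (5 ug protein) with 25 uM Amplex UltraRed and 300 uM H2O2 in 200 mM phosphate buffer, 30 min at 37C in dark; fluorescence 544/590 nm. Eight concentrations, 5 nM–87.5 uM final, 0.5% DMSO, triplicate biological replicates.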
# [4] = read-out: solute carrier (SLC10A1), SLC10A1 (gene 6554); assay: LTEA_HepaRG_SLC10A1: Life Technologies and Expression Analysis (LTEA) Assay for solute carrier (SLC10A1) using HepaRG (AID 2283657; active means hit-call score of the fitted dose curve at least 0.9, where 1 is the maximum; inactive means score below 0.9); conditions: mRNA level, 48 h; actives raise or lower the signal
# How it was run: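 HepaRG, 48 h exposure, 8-pt half-log curve from 100 uM in 0.5% DMSO, duplicates. Read-out: TaqMan qRT-PCR of SLC10A1 mRNA, normalized to three housekeeping genes. Gain/loss fit vs DMSO baseline.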
# [5] = read-out: matrix metalloproteinase-1 (MMP1), MMP1 (gene 4312); assay: LTEA_HepaRG_MMP1: Life Technologies and Expression Analysis (LTEA) Assay for matrix metalloproteinase-1 (MMP1) using HepaRG (AID 2283658; active means hit-call score of the fitted dose curve at least 0.9, where 1 is the maximum; inactive means score below 0.9); conditions: mRNA level, 48 h; actives raise or lower the signal
# How it was run: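 HepaRG, ~100,000 cells/well, 48 h pre-culture; serum-free induction medium; test chemical 8 conc (max 100 uM, half-log), duplicate, 48 h; 0.5% DMSO; qRT-PCR MMP1, housekeeping-normalized; gain/loss fit vs DMSO.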
# [6] = read-out: ABC Transporter (ABCB1), ABCB1 (gene 5243); assay: CLD_ABCB1_6hr: CellzDirect (CLD) Gene Expression Assay for ABC Transporter (ABCB1) at 6 hours (AID 2283659);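 further: hits raise ABCB1 transcript above the DMSO vehicle baseline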
# Protocol: (§1) CLD_6hr is a cell-based, multiplexed-readout assay that uses hepatocyte, a human liver primary cell, with measurements taken at 6 hours after chemical dosing in a 96-well plate.CLD_ABCB1_6hr is one of 16 assay component(s) measured or calculated from the CLD_6hr assay. It is designed to make measurements of mRNA induction, a form of inducible reporter, as detected with chemiluminescence signals by Quantitative Nuclease Protection Assay (qNPA) technology.Data from the assay component CLD_ABCB1_6hr was analyzed at the endpoint, CLD_ABCB1_6hr, in the positive analysis fitting direction relative to DMSO as the negative control and baseline of activity. Using a type of inducible reporter, gain-of-signal activity can be used to understand changes in the reporter gene as they relate to the gene ABCB1. Furthermore, this assay endpoint can be referred to as a primary readout. To generalize the intended target to other relatable targets, this assay endpoint is annotated to the transporter intended target family, where subfamily is ABC transporter.
# (§2) Human hepatocyte cultures were treated daily for two consecutive days with fresh dosing solutions containing appropriate concentrations of the 320 ToxCast chemicals (chemical identities were blinded to CellzDirect and other ToxCast collaborators), vehicle control (0.2% DMSO), and positive control inducers as summarized in Table 1. Due to the large number of treatment groups and chemicals examined, the ToxCast chemicals were divided into two groups (spanning two independent cultures of hepatocytes from separate donor preparations (Hu778: ToxCast plates 1 and 2; Hu776: ToxCast plates 3 and 4). Each preparation of human hepatocyte cultures was treated with respective vehicle control, medium only control, set of six positive controls/reference chemicals for the five hepatic receptor pathways, and a subset of eight of the ToxCast chemicals (indoxacarb, pyrithiobac-sodium, norflurazon, cyhalofop-butyl, methomyl, thiram, acetochlor, and propiconazole). These replicate data, coupled with internal replicates designed within the blinded ToxCast chemical library, provided additional data to evaluate interindividual differences between hepatocyte preparations and their potential impact on chemical profiles.Cell morphology and integrity were evaluated using phase-contrast microscopy as an indicator of hepatocyte cell health (Tyson & Green, 1987). Cultures for each treatment group (i.e., media, vehicle [0.2% DMSO], positive control inducers [multiple concentrations], and the ToxCast chemicals [multiple concentrations]) were observed and cell morphology was assessed relative to vehicle control cultures at each harvest time point (0, 6, 24, or 48 h). […] Images were evaluated at the conclusion of the study to assess changes in cell integrity and account for the effects of chemical exposure on uncharacteristic changes in concentration-dependent gene expression profiles. The results from these determinations of apparent cytotoxicity were annotated (yes/no) alongside the corresponding qNPA data for reference.At the conclusion of each treatment period, hepatocyte cultures (96-well) were washed with 1 volume of HBSS, lysed by addition of 25 ul ArrayPlate lysis buffer (HTG, Tucson, AZ), and 70 ul/well of Denaturation Oil, denatured by incubation at 95C for 10 min, and frozen at approximately -70C until analysis by nuclease protection assay (qNPA) (Roberts et al., 2007). […]
# [7] = read-out: Broad substrate specificity ATP-binding cassette transporter ABCG2 (Homo sapiens) (UniProt Q9UNQ0); assay: CLD_ABCG2_6hr: CellzDirect (CLD) Gene Expression Assay for ABC Transporter (ABCG2) at 6 hours (AID 2283660)
# How it was run: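 ABCG2 mRNA induction measured by qNPA chemiluminescence in human primary hepatocyte cultures, 6 h post-dose. Chemicals tested at several concentrations against a 0.2% DMSO vehicle; positive-direction fit relative to DMSO.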
# [8] = read-out: xenobiotic metabolism (CYP1A1), CYP1A1 (gene 1543); assay: CLD_CYP1A1_6hr: CellzDirect (CLD) Gene Expression Assay for xenobiotic metabolism (CYP1A1) at 6 hours (AID 2283661);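 on AC50: potency for transcript induction above DMSO vehicle baseline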
# Protocol: as §1, with “plate.CLD_CYP1A1_6hr” for “plate.CLD_ABCB1_6hr”, “CLD_CYP1A1_6hr” for “CLD_ABCB1_6hr”, “CLD_CYP1A1_6hr,” for “CLD_ABCB1_6hr,”, “CYP1A1.” for “ABCB1.”, “cyp” for “transporter”, “xenobiotic metabolism.” for “ABC transporter.”
# as §2
# [9] = read-out: xenobiotic metabolism (CYP1A2), CYP1A2 (gene 1544); assay: CLD_CYP1A2_6hr: CellzDirect (CLD) Gene Expression Assay for xenobiotic metabolism (CYP1A2) at 6 hours (AID 2283663);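 on AC50: potency is for induction meaning a rise in mRNA above DMSO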
# How it was run: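 mRNA levels quantified by quantitative nuclease protection assay with chemiluminescence, 6 h after dosing human primary hepatocyte cultures (two donors) across several concentrations, vehicle 0.2% DMSO. Induction fitted upward versus DMSO; phase-contrast cytotoxicity annotated.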
# [10] = read-out: xenobiotic metabolism (CYP2C9), CYP2C9 (gene 1559); assay: CLD_CYP2C9_6hr: CellzDirect (CLD) Gene Expression Assay for xenobiotic metabolism (CYP2C9) at 6 hours (AID 2283664)
# Protocol: as §1, with “plate.CLD_CYP2C9_6hr” for “plate.CLD_ABCB1_6hr”, “CLD_CYP2C9_6hr” for “CLD_ABCB1_6hr”, “CLD_CYP2C9_6hr,” for “CLD_ABCB1_6hr,”, “CYP2C9.” for “ABCB1.”, “cyp” for “transporter”, “xenobiotic metabolism.” for “ABC transporter.”
# Human hepatocyte cultures were treated daily for two consecutive days with fresh dosing solutions containing appropriate concentrations of the 320 ToxCast chemicals (chemical identities were blinded to CellzDirect and other ToxCast collaborators), vehicle control (0.2% DMSO), and positive control inducers as summarized in Table 1. […] These replicate data, coupled with internal replicates designed within the blinded ToxCast chemical library, provided additional data to evaluate interindividual differences between hepatocyte preparations and their potential impact on chemical profiles.Cell morphology and integrity were evaluated using phase-contrast microscopy as an indicator of hepatocyte cell health (Tyson & Green, 1987). Cultures for each treatment group (i.e., media, vehicle [0.2% DMSO], positive control inducers [multiple concentrations], and the ToxCast chemicals [multiple concentrations]) were observed and cell morphology was assessed relative to vehicle control cultures at each harvest time point (0, 6, 24, or 48 h). […]
# Broad substrate specificity ATP-binding cassette transporter ABCG2 (Homo sapiens), sequence (Q9UNQ0 whole entry, looked up): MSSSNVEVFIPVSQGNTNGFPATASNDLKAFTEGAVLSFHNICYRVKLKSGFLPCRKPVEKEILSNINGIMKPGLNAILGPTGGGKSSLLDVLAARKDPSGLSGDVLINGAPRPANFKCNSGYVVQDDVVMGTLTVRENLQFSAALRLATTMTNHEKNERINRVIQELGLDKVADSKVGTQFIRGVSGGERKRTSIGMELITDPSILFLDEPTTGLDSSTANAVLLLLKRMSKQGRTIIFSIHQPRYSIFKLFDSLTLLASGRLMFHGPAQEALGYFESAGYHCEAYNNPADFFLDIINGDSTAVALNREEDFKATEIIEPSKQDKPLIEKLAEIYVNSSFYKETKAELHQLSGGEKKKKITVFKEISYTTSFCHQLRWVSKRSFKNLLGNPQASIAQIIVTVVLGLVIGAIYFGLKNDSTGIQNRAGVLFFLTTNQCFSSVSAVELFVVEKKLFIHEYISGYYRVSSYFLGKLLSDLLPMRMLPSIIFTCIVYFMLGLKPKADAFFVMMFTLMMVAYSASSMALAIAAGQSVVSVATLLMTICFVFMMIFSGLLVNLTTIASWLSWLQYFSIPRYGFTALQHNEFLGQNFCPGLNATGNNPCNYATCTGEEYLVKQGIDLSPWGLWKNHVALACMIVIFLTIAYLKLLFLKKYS
smiles,measurement,setting,value
C[C@]12CCC(=O)C=C1CC[C@@H]1[C@@H]2CC[C@]2(C)C(=O)CC[C@@H]12,outcome,[1],inactive
same,outcome,[2],inactive
same,outcome,[3],inactive
CCCCCCCCCc1ccc(O)cc1,outcome,[1],inactive
same,outcome,[2],inactive
same,outcome,[4],inactive
same,outcome,[5],inactive
same,AC50,[3],10.5 µM (active)
CCC(C)(c1ccc(O)cc1)c1ccc(O)cc1,AC50,[1],46.6 µM (active)
same,AC50,[3],1.86 µM (active)
Cc1ccccc1CO[C@@H]1C[C@@]2(C(C)C)CC[C@]1(C)O2,outcome,[1],inactive
same,outcome,[2],inactive
same,outcome,[6],inactive
same,outcome,[7],inactive
same,outcome,[8],inactive
same,AC50,[3],28 µM (active)
same,outcome,[9],inactive
CC1=C2C[C@H]3[C@@H](CC=C4C[C@@H](O)CC[C@@]43C)[C@@H]2CC[C@]12O[C@@H]1C[C@H](C)CN[C@H]1[C@H]2C,outcome,[1],inactive
same,outcome,[2],inactive
same,outcome,[4],inactive
same,outcome,[5],inactive
COc1ccc(O)c(C(C)(C)C)c1,outcome,[1],inactive
same,outcome,[2],inactive
same,AC50,[3],0.701 µM (active)
CC(C)(c1ccccc1)c1ccc(O)cc1,outcome,[2],inactive
same,AC50,[3],3.55 µM (active)
CCSC(=O)N(CC)C1CCCCC1,outcome,[1],inactive
same,outcome,[6],inactive
same,outcome,[8],inactive
same,outcome,[9],inactive
same,outcome,[10],inactive
Clc1ccc(C(Cl)(Cl)Cl)cc1,outcome,[1],inactive
same,outcome,[2],inactive
same,outcome,[3],inactive
CCNc1nc(NC(C)C)nc(SC)n1,outcome,[1],inactive
same,outcome,[2],inactive
same,outcome,[6],inactive
same,AC50,[8],1.42 µM (active)
same,AC50,[9],0.262 µM (active)
O=NN(c1ccccc1)c1ccccc1,outcome,[2],inactive
CCC(C)c1cc([N+](=O)[O-])cc([N+](=O)[O-])c1O (configuration not stated),outcome,[1],inactive
same,outcome,[2],inactive
CCCCCCCCCC[N+](C)(C)CCCCCCCCCC,outcome,[1],inactive
same,outcome,[2],inactive
same,AC50,[3],43.8 µM (active)
CCC(=O)O[C@H]1CC[C@H]2[C@@H]3CCC4=CC(=O)CC[C@]4(C)[C@H]3CC[C@]12C,outcome,[1],inactive
same,outcome,[2],inactive
same,outcome,[3],inactive
Cc1ccc(O)c(C)c1,outcome,[1],inactive
same,outcome,[2],inactive
same,AC50,[3],18.2 µM (active)
Sc1ccccc1,outcome,[3],inactive
O=C(O)C(F)(F)C(F)(F)C(F)(F)C(F)(F)C(F)(F)C(F)(F)C(F)(F)C(F)(F)C(F)(F)F,outcome,[1],inactive
same,outcome,[2],inactive
same,AC50,[4],23.3 µM (active)
same,AC50,[5],72.2 µM (active)
same,AC50,[3],22.7 µM (active)
O=C(NC(=O)c1c(F)cccc1F)Nc1cc(Cl)c(OC(F)(F)C(F)F)c(Cl)c1,outcome,[1],inactive
same,outcome,[2],inactive
same,AC50,[3],20.7 µM (active)
Oc1c(Cl)c(Cl)c(Cl)c(Cl)c1Cl,outcome,[1],inactive
same,outcome,[2],inactive
same,AC50,[3],8.93 µM (active)
CCOP(=S)(OCC)SCSC(C)(C)C,outcome,[2],inactive
same,AC50,[3],8.68 µM (active)
ClC1=C(Cl)[C@]2(Cl)[C@@H]3[C@H]4C[C@H]([C@@H]5O[C@H]45)[C@@H]3[C@@]1(Cl)C2(Cl)Cl,outcome,[1],inactive
same,outcome,[2],inactive
O=C(O)C(F)(F)C(F)(F)C(F)(F)C(F)(F)C(F)(F)C(F)(F)C(F)(F)C(F)(F)F,outcome,[1],inactive
same,outcome,[2],inactive
same,outcome,[3],inactive
CCCCCCCCOC(=O)c1ccccc1C(=O)OCCCCCCCC,outcome,[1],inactive
same,outcome,[2],inactive
same,AC50,[3],11.8 µM (active)
CC(c1ccc(O)cc1)(c1ccc(O)cc1)c1ccc(O)cc1,outcome,[1],inactive
same,outcome,[2],inactive
same,AC50,[3],1.41 µM (active)
COS(=O)(=O)OC,outcome,[1],inactive
same,outcome,[2],inactive
same,outcome,[4],inactive
same,outcome,[5],inactive
same,AC50,[3],27 µM (active)
ClC1=C(Cl)[C@]2(Cl)[C@@H]3[C@@H]4C[C@@H]([C@H]5O[C@@H]45)[C@@H]3[C@@]1(Cl)C2(Cl)Cl,outcome,[2],inactive
